Data on 39 compounds can be found in PubChem BioAssay (Tox21).

“And” between values parts separate entries of the source, which are not always exact repeats. Equal values may be shown once. Records with an inconclusive call do not appear. A number with no mark means an inactive call. The source made the active and inactive calls. Calls come from the whole dose curve; as a rule, active = well fitted curve in the direction sought with a large enough effect in the repeat runs; inconclusive = weak or mixed curves; inactive = no such curve, though single readings can be large; an effect the other way counts as inactive or inconclusive.

In assay [1] the target is Cytochrome P450 2C9 (Homo sapiens) (UniProt P11712). Nature of the assay: Cytochrome P450 Family 2 Subfamily C Member 9 (CYP2C9) small molecule antagonists: luciferase reporter qHTS assay (AID 1671198). For activity change, negative = inhibition: series mostly up to about 120 µM. The essentials:
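CYP2C9 activity was measured with a P450-Glo proluciferin substrate. Enzyme–substrate mix was held with compound for 10 min at room temperature, then NADPH regeneration solution was added for 1 h at 37C. Luciferin product was read as luminescence.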

The target in assay [2] is Cytochrome P450 1A2 (Homo sapiens) (UniProt P05177). As to the kind of experiment: Cytochrome P450 Family 1 Subfamily A Member 2 (CYP1A2) small molecule antagonists: luciferase reporter qHTS assay (AID 1671199). For activity change, negative = inhibition: series mostly up to about 120 µM. The essentials:
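P450-Glo CYP1A2, 1536-well qHTS: enzyme/proluciferin substrate + cpd (DMSO), 10 min RT; NADPH regen, 1 h RT; detection reagent, 20 min; luminescence, RLU.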

For assay [3], the target named is Voltage-gated inwardly rectifying potassium channel KCNH2 (Homo sapiens) (UniProt Q12809). As to the kind of experiment: Human Ether-a-go-go-Related Gene (hERG) channel small molecule antagonists: fluorescence cell-based qHTS assay (AID 1671200).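 For activity change, negative = inhibition: hERG-expressing U2OS cells given a thallium stimulus after FluxOR II dye loading; series mostly up to about 77 µM.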 Summed up: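 hERG-U2OS cells plated overnight at 37 C, loaded with FluxOR II dye 1 h at RT in dark; after 10 min, thallium stimulus added. Fluorescence (480/540 nm) read kinetically for 2 min at 1 s intervals.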
(hERG is a cardiac potassium channel; its block is linked to QT prolongation.)

Assay [4] concerns the target Cytochrome P450 3A4 (Homo sapiens) (UniProt P08684). As to the kind of experiment: Cytochrome P450 Family 3 Subfamily A Member 4 (CYP3A4) small molecule antagonists: luciferase reporter qHTS assay (AID 1671201). For activity change, negative = inhibition: series mostly up to about 120 µM. Summed up:
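P450-Glo CYP3A4 luminescent assay: compounds preincubated 10 min at room temperature with enzyme and proluciferin substrate, NADPH regeneration added, 1 h room-temperature reaction, stopped with luciferin detection reagent; luminescence read after 20 min. Ketoconazole positive control.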
% is set by controls: 0 for no effect and ±100 for the full control effect; potency is the fitted concentration of half-maximal effect.
Note: nearly all actives have a fitted effect of over 50% in size.

Sequence of Cytochrome P450 3A4 (Homo sapiens) (P08684 whole entry, looked up): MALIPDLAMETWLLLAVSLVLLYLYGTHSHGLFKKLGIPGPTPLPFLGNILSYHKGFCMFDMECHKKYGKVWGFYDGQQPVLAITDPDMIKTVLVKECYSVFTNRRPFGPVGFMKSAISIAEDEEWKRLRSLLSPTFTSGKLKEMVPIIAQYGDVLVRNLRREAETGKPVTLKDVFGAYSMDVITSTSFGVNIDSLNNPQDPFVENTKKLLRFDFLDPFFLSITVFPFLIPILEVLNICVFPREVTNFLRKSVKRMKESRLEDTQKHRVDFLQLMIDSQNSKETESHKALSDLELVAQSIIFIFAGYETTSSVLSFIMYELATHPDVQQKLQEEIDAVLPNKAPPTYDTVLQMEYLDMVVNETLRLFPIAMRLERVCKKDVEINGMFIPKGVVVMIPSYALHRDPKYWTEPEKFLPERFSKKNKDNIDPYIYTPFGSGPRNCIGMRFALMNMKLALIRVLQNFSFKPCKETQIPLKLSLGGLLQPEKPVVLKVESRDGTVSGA
Sequence of Voltage-gated inwardly rectifying potassium channel KCNH2 (Homo sapiens) (Q12809 whole entry, looked up): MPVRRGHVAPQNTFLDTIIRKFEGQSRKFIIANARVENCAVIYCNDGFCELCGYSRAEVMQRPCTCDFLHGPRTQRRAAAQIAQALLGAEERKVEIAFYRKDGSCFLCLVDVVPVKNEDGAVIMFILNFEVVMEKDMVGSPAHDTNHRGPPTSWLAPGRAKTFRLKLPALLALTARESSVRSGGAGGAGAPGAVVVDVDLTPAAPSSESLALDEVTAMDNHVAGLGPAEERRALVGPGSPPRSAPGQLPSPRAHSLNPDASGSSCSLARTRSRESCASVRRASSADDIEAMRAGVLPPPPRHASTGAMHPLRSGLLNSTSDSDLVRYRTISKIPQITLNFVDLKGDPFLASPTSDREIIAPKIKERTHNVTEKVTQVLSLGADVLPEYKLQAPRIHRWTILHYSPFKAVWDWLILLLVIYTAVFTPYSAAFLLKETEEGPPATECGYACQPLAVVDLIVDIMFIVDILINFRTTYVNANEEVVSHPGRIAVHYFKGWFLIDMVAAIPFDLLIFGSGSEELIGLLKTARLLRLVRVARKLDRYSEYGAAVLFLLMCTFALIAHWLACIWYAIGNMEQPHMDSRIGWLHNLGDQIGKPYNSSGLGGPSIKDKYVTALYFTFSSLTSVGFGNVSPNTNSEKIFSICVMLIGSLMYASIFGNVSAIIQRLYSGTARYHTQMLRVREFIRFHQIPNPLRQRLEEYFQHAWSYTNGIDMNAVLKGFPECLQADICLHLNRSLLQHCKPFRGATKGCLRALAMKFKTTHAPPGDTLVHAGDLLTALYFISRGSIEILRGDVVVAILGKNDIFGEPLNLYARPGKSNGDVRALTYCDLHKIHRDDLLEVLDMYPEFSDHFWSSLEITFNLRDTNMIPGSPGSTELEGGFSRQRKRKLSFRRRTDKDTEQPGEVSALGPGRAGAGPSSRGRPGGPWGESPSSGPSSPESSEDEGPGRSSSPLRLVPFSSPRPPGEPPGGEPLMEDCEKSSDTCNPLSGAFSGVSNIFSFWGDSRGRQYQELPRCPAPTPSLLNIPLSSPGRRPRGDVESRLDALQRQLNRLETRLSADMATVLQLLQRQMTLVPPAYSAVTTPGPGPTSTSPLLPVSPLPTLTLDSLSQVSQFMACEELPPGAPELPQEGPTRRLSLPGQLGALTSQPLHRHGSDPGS
Sequence of Cytochrome P450 2C9 (Homo sapiens) (P11712 whole entry, looked up): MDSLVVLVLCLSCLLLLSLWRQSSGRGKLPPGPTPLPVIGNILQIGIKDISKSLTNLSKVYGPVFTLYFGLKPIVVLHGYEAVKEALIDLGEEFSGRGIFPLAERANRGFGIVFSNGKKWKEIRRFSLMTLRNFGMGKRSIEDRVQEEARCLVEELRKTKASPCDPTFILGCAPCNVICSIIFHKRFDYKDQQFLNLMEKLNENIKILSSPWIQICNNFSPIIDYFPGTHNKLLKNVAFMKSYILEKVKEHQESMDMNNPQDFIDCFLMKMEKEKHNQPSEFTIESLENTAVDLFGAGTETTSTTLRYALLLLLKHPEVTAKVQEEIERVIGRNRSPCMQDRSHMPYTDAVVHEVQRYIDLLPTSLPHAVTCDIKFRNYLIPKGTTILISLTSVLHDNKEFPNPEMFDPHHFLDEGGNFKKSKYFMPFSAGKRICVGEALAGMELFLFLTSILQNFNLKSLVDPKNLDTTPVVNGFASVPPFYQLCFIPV
Sequence of Cytochrome P450 1A2 (Homo sapiens) (P05177 whole entry, looked up): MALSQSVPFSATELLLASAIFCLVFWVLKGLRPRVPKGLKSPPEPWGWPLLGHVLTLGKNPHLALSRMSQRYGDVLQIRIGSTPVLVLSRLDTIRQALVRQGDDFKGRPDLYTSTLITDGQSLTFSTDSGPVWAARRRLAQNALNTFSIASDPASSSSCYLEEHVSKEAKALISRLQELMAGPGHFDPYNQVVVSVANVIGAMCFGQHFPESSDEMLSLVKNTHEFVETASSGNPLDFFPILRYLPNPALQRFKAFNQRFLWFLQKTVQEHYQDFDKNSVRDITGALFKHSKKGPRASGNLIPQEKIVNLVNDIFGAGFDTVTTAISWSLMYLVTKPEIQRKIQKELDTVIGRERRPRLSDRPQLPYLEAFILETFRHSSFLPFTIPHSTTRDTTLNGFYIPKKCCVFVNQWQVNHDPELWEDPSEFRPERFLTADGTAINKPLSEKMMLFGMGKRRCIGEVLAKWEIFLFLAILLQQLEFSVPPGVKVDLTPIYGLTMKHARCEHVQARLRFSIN

Regarding `CC(C)(C)c1cc(CCC(=O)NCCCCCCNC(=O)CCc2cc(C(C)(C)C)c(O)c(C(C)(C)C)c2)cc(C(C)(C)C)c1O`, the figures for the Potency in assay [1] and in assay [4] were 1.42 µM (active) and 2.83 µM (active), respectively. In addition, the Potency result in assay [2] and in assay [3] was “inactive” each time.

Take `CCc1c(C(=O)O)c(=O)cnn1-c1ccc(Cl)cc1`: the Potency result in assay [1], in assay [2], in assay [3] and in assay [4] was “inactive” throughout.

Regarding `Cn1cccc1`, the Potency result in assay [1], in assay [2], in assay [3] and in assay [4] was “inactive” throughout.

On to `Clc1cc(Cl)c(-c2c(Cl)c(Cl)cc(Cl)c2Cl)cc1Cl`, for which the Potency entry in assay [1], in assay [2], in assay [3] and in assay [4] was “inactive” each time.

For the compound `CC1CCCCN1CCCOC(=O)c1ccc(OC2CCCCC2)cc1` (stereo unspecified), the Potency result in assay [1], in assay [2] and in assay [4] was “inactive” each time. Further, in assay [3], the Potency is 2.68 µM (active).

In the case of `CCCC(C)CCC(C)=O` (stereo unspecified), the Potency result in assay [1], in assay [2], in assay [3] and in assay [4] was “inactive” in each case.

On to `CCN(CC)c1cccc(C)c1`, for which the Potency result in assay [1], in assay [2], in assay [3] and in assay [4] was “inactive” each time.

Regarding `O=S(=O)(O)CCCN1CCOCC1`, the Potency result in assay [1], in assay [2], in assay [3] and in assay [4] was “inactive” each time.

For the compound `OCCCS`, the Potency result in assay [1], in assay [2], in assay [3] and in assay [4] was “inactive” each time.

As for `C=CC(=O)OCCC#N`, the Potency entry in assay [1], in assay [2], in assay [3] and in assay [4] was “inactive” each time.

Take `CS(C)(=O)=O`: the Potency result in assay [1], in assay [2], in assay [3] and in assay [4] was “inactive” each time.

On to `SCCCCCCCCS`, for which the Potency result in assay [1], in assay [2], in assay [3] and in assay [4] was “inactive” throughout.

Regarding `CC1=CCC(=O)O1`, the Potency result in assay [1], in assay [2], in assay [3] and in assay [4] was “inactive” throughout.

Consider `CC(C)C(=O)OCc1ccccc1`, for which the Potency entry in assay [1], in assay [2], in assay [3] and in assay [4] was “inactive” in each case.

Take `CO[Si](CCCNCCNCCN)(OC)OC`: the Potency result in assay [1], in assay [2], in assay [3] and in assay [4] was “inactive” in each case.

For the compound `Cc1cnccn1`, the Potency entry in assay [1], in assay [2], in assay [3] and in assay [4] was “inactive” throughout.

Take `Cc1cc(Nc2ccc(O)cc2)ccc1N`: the Potency in assay [1] is 5.62 µM (active); in assay [2], 35.4 µM (active); in assay [4] it was 7.93 µM (active). Also, the Potency entry in assay [3] was “inactive”.

Take `CCOC(=O)CC(C)O` (stereo unspecified): the Potency entry in assay [1], in assay [2], in assay [3] and in assay [4] was “inactive” each time.

As to `CCCCCCCCCCCCOC(=O)c1cc(O)c(O)c(O)c1`, the Potency in assay [1] is 9.99 µM (active) and 28.3 µM (active); in assay [4], 17.8 µM (active) and 20 µM (active). The Potency entry in assay [2] and in assay [3] was “inactive” in each case.

For `O=c1cccc[nH]1`, the Potency entry in assay [1], in assay [2], in assay [3] and in assay [4] was “inactive” each time.

For the compound `O=C(O)CC(=O)O`, the Potency result in assay [1], in assay [3] and in assay [4] was “inactive” in each case. Further, the Potency in assay [2] is 63.4 µM (active).

For `C[Si](C)O[Si](C)C`, the Potency entry in assay [1], in assay [2], in assay [3] and in assay [4] was “inactive” each time.

Take `N[C@@H](CSSC[C@H](N)C(=O)O)C(=O)O`: the activity change, negative = inhibition was 1.25% [at 0.435 µM] in assay [1], -15.1% [at 0.435 µM] in assay [2], -0.819% [at 0.29 µM] in assay [3] and 5.27% [at 0.435 µM] in assay [4].

As for `C[C@]12CC[C@H]3C(=CCc4cc(O)ccc43)[C@@H]1CCC2=O`, the Potency was 35.6 µM (active) in assay [1], 35.6 µM (active) in assay [2] and 20 µM (active) in assay [4]. Also, in assay [3], the Potency result was “inactive”.

Take `CC(C)=CC1CC(C)CCO1` (stereo unspecified): the Potency entry in assay [1], in assay [2], in assay [3] and in assay [4] was “inactive” each time.

Take `CCCCCCCC/C=C\CCCCCCCC(=O)N(C)CC(=O)O`: the Potency in assay [1] was 44.8 µM (active). Further, the Potency entry in assay [2], in assay [3] and in assay [4] was “inactive” each time.

Take `C[C@@]12C(=O)OC(=O)[C@]1(C)C1CCC2O1`: the Potency result in assay [1], in assay [2], in assay [3] and in assay [4] was “inactive” each time.

As for `CCCCCCCCCCCCN(CCO)CCO`, the Potency in assay [1] was 63 µM (active); in assay [2], 11.2 µM (active); in assay [3] it was 7.73 µM (active). Further, the Potency entry in assay [4] is “inactive”.

Take `OCCC(O)CO` (stereo unspecified): the Potency entry in assay [1], in assay [2], in assay [3] and in assay [4] was “inactive” each time.

On to `CN(C)c1ccc(N=Nc2ccccc2C(=O)O)cc1`, for which the values for the Potency in assay [1] and in assay [2] were 31.7 µM (active) and 25.2 µM (active), respectively. Besides, the Potency result in assay [3] and in assay [4] was “inactive” in each case.

For the compound `C=CC(=O)OCCN(CC)CC`, the Potency entry in assay [1], in assay [2], in assay [3] and in assay [4] was “inactive” each time.

In the case of `CCCC(=O)OCC(COC(=O)CCC)OC(=O)CCC`, the values for the Potency in assay [1] and in assay [2] were 5.64 µM (active) and 28.3 µM (active), respectively. Besides, the Potency result in assay [3] and in assay [4] was “inactive” in each case.

For `O=C1c2c(O)ccc([N+](=O)[O-])c2C(=O)c2c([N+](=O)[O-])ccc(O)c21`, the Potency in assay [1] was 28 µM (active); in assay [2], 7.03 µM (active); in assay [4] it was 12.5 µM (active). In assay [3], the Potency result was “inactive”.

Consider `O=C(O)c1cccc(Cl)n1`, for which the Potency result in assay [1], in assay [2], in assay [3] and in assay [4] was “inactive” throughout.

For `C=CC(C)C#N` (stereo unspecified), the Potency entry in assay [1], in assay [2], in assay [3] and in assay [4] was “inactive” each time.

On to `O=C(Nc1ccc(Cl)c(Cl)c1)c1cc(Cl)cc(Cl)c1O`, for which the results for the Potency in assay [1], in assay [2] and in assay [4] were 11.2 µM (active), 20 µM (active) and 17.8 µM (active), respectively. In addition, in assay [3], the Potency entry was “inactive”.

Regarding `CCCCN(C)C`, the Potency result in assay [1], in assay [2], in assay [3] and in assay [4] was “inactive” throughout.

With `CN(C)CCCN1c2ccccc2Sc2ccc(C(F)(F)F)cc21`, the Potency result in assay [1] and in assay [4] was “inactive” throughout. Besides, the Potency was 3.63 µM (active) in assay [2] and 2.68 µM (active) in assay [3].

Consider `CCOC(=O)CN`, for which the Potency result in assay [1], in assay [2], in assay [3] and in assay [4] was “inactive” each time.
